Screens deposited in PubChem BioAssay by National Center for Advancing Translational Sciences (NCATS).
G9a inh = inhibitors of human histone lysine methyltransferase G9a; Potency, µM (titrated, usually from 102 µM), hits mostly inhibitors; 350,000 compounds, 8.8% hits; G9a H3K9 monomethylation, AlphaScreen, 2 h; Q96KQ7; AID 504332; note: nearly all actives have a fitted effect of over 75% in size
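G9a (20 nM) was preincubated 15 min with compound, then reacted 2 h at room temperature with 500 nM biotin-H3K9 peptide and 20 µM SAM. Monomethyl-H3K9 detected by AlphaScreen using anti-H3K9me1 antibody.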
JMJD2A Tudor inh = blocks the human JMJD2A Tudor domain. AID 504339. Potency, µM (doses to about 114 µM), hits mostly inhibitors. 390,000 compounds, 4.4% hits. AlphaScreen JMJD2A-Tudor / H3K4me3 peptide binding; note: nearly all actives have a fitted effect of over 50% in size
L3MBTL1 inh = inhibitors of human L3MBTL1 | AlphaScreen L3MBTL1–H3K9me1 peptide binding | 230,000 compounds, 0.66% hits | Potency, µM (top dose mostly 57.1 µM), actives largely listed as inhibitors | Q9Y468 | AID 485360; note: nearly all actives have a fitted effect of over 60% in size
Target sequence (Q9Y468 whole entry, looked up): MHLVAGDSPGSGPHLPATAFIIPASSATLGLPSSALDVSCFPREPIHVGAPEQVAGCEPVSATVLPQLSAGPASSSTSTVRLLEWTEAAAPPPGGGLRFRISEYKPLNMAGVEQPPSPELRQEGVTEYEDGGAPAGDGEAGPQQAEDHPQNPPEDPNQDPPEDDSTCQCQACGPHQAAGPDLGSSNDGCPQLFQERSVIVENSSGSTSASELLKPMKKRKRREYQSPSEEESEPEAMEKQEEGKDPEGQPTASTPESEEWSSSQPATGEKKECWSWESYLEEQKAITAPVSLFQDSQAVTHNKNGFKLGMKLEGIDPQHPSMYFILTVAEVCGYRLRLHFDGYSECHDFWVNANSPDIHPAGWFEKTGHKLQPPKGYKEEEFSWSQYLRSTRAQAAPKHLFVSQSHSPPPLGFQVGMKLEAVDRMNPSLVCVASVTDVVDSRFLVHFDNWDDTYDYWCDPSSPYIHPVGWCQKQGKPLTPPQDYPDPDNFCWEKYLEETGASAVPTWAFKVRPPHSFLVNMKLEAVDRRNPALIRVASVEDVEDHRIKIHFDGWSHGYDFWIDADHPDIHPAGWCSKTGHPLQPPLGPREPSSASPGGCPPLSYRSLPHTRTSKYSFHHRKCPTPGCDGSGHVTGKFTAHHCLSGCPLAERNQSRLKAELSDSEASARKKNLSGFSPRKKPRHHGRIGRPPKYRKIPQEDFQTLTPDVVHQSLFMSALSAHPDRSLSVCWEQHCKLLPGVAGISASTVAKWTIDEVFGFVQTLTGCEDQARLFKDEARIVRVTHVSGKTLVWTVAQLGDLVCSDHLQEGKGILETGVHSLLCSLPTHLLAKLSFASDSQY
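AlphaScreen proximity signal between nickel-chelate acceptor and streptavidin donor beads (final 10 ug/mL) reports binding of 50 nM L3MBTL1 to 75 nM biotin-H3 K9me1 peptide; complex incubated with compounds 30 min at room temperature; cefsulodin titration as control.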
HP1b chromo inh = inhibitors of HP1-beta chromodomain binding to methylated histone tails; 390,000 compounds, 0.56% hits; AlphaScreen HP1-beta / biotin-H3K9me3 peptide binding; AID 540317; Potency, µM (titrated, usually from 114 µM), actives largely listed as inhibitors; note: nearly all actives have a fitted effect of over 70% in size
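Compound inhibition of the preformed complex between 50 nM HP1-beta and 50 nM biotinylated H3K9me3 peptide was read by AlphaScreen. Buffer was PBS pH 7.4 with 0.01% Tween-20. Incubations ran 30 min at room temperature, with 10 ug/mL donor/acceptor beads.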
BAZ2B block = blocks human BAZ2B | 360,000 compounds, 4.4% hits | Potency, µM (top dose mostly 114 µM), hits mostly inhibitors | AlphaScreen BAZ2B-H3K14Ac peptide displacement | Q9UIF8 | AID 504333; note: nearly all actives have a fitted effect of over 60% in size
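AlphaScreen displacement: compounds (up to 110uM) incubated 30 min at room temperature with a preformed 50 nM BAZ2B/50 nM biotinylated H3K14Ac peptide complex in PBS pH 7.4 with Tween-20. Donor and acceptor beads at 10 ug/mL final added, 20 min light-protected before reading.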
Large screens that a line does not name were inactive. Sampled rows, rich in hits. Any-hit rate of the full collection: about 11%. Calls come from the whole dose curve; as a rule, active = well fitted inhibition curve with a large enough effect; inconclusive = small, poorly fitted or top-dose-only effect; inactive = no such curve, though single readings can be large or run the other way.

CCN1CCCC(OC(=O)C(c2ccccc2)c2ccccc2)C1 (stereo unspecified)	none
CN1CCN(C(CNC(=O)c2c(F)cccc2F)c2ccc3c(c2)OCO3)CC1 (stereo unspecified)	none (no result: L3MBTL1 inh)
COc1ccc(CNCc2ccc(C(F)(F)F)cc2)cc1OC	G9a inh 79.4µM, JMJD2A Tudor inh 89.1µM
COc1ccc2cc(-c3[nH]ncc3CN3CCCC3c3nonc3C)ccc2c1 (stereo unspecified)	JMJD2A Tudor inh 79µM, BAZ2B block inconclusive
O=C1CCCC2=C1C1(CCC1)N=C(Nc1nc3ccccc3o1)N2	none (no result: G9a inh, L3MBTL1 inh, HP1b chromo inh, BAZ2B block)
COc1cc(NC(=O)Cn2nc3c(cc2=O)CC(C)CC3)cc(OC)c1OC (stereo unspecified)	none (no result: L3MBTL1 inh)
CCOC(=O)C1CCN(S(=O)(=O)c2ccc(OCC)cc2)CC1	none (no result: L3MBTL1 inh)
CCCCCC(=O)NC(NC(=S)NC1CCS(=O)(=O)C1)C(Cl)(Cl)Cl (stereo unspecified)	G9a inh 25µM, L3MBTL1 inh inconclusive
Cc1ccc(NC(=O)Cn2c(=O)n(Cc3ccc4c(c3)OCO4)c(=O)c3ccc(C(=O)NC4CCCCC4)cc32)cc1	none (no result: L3MBTL1 inh, BAZ2B block)
O=C(c1cc([N+](=O)[O-])ccc1Cl)N1CCN(Cc2ccccc2)CC1	G9a inh 71µM (no result: L3MBTL1 inh)
CCOC(=O)c1ccc(NC(=O)C2CCN(C(=O)N3CC(C)Oc4ccc(C)cc43)CC2)cc1 (stereo unspecified)	none (no result: L3MBTL1 inh)
CCOc1ccc(NC(=O)COc2ccccc2)c([N+](=O)[O-])c1	G9a inh inconclusive, JMJD2A Tudor inh inconclusive, HP1b chromo inh inconclusive, BAZ2B block inconclusive
COc1ccccc1-n1cnnc1SCC(=O)Nc1ncc(Cl)cc1Cl	JMJD2A Tudor inh 50µM
O=C(O)Cn1cccc1C(=O)c1ccccc1	G9a inh 56.2µM
CS(=O)(=O)Nc1ccc(C2=NN(C(=O)c3ccco3)C(c3ccccc3F)C2)cc1 (stereo unspecified)	G9a inh 50.1µM (no result: L3MBTL1 inh, BAZ2B block)
Cc1ccc(C)c(NC(=O)C(Sc2nnc(-c3cccs3)o2)c2ccccc2)c1 (stereo unspecified)	G9a inh 79µM, HP1b chromo inh inconclusive
CCc1nnc(NC(=O)CN2CCN(S(C)(=O)=O)CC2)s1	none (no result: L3MBTL1 inh)
Cc1cc(OCC(=O)C(C)(C)C)c2c(-c3ccccc3)cc(=O)oc2c1	none (no result: L3MBTL1 inh)
CC(OC(=O)CCCN=C1NS(=O)(=O)c2ccccc21)C(=O)N(C)c1ccccc1 (stereo unspecified)	G9a inh 40µM
Cc1cc(OCC(O)CN2CCCC2)ccc1C(C)C (stereo unspecified)	none (no result: G9a inh)
CN(C)c1ccc(N=Nc2ccc3ncccc3c2)cc1	JMJD2A Tudor inh 3.2µM, HP1b chromo inh inconclusive (no result: G9a inh, L3MBTL1 inh, BAZ2B block)
O=C(CSc1nc2ccccc2o1)N/N=C/c1ccc(O)c(O)c1	G9a inh inconclusive, JMJD2A Tudor inh 16µM, HP1b chromo inh inconclusive, BAZ2B block 45µM (no result: L3MBTL1 inh)
O=C(O)c1cccnc1Sc1ccccc1Cl	BAZ2B block inconclusive (no result: G9a inh)
O=C1C=CC(=Nc2ccc(F)cc2)O1	JMJD2A Tudor inh 45µM, HP1b chromo inh 22µM (no result: G9a inh, L3MBTL1 inh, BAZ2B block)
Cc1[nH]c2ccccc2c1CCN(Cc1cccnc1)C(=S)NC(C)(C)C	G9a inh inconclusive, JMJD2A Tudor inh inconclusive, BAZ2B block inconclusive (no result: L3MBTL1 inh)
COc1cc2c(cc1OC)C(COc1ccc(F)cc1)N(C(=O)c1cccc(F)c1)CC2 (stereo unspecified)	JMJD2A Tudor inh inconclusive (no result: L3MBTL1 inh)
c1ccc2c(CSc3nnc(-c4ccncc4)o3)cccc2c1	G9a inh 50µM
Cc1ccc(C(c2nnnn2C2CCCCC2)N(C)C2CCCCC2)cc1 (stereo unspecified)	G9a inh 1.8µM (no result: L3MBTL1 inh)
N#Cc1c(/N=C/C=C/c2ccccc2)sc2c1CCCC2	G9a inh inconclusive, JMJD2A Tudor inh 45µM, HP1b chromo inh 18µM, BAZ2B block 22µM
Cc1cc(C)nc(NC(=S)NC(=O)c2ccccc2F)n1	JMJD2A Tudor inh inconclusive (no result: G9a inh, L3MBTL1 inh, BAZ2B block)
Cc1ccc2nc(-c3ccc(N=Nc4cc(S(=O)(=O)O)c5ccccc5c4O)cc3)sc2c1S(=O)(=O)O	JMJD2A Tudor inh 17.8µM, HP1b chromo inh 14.1µM (no result: G9a inh, L3MBTL1 inh, BAZ2B block)
CC(C)c1cccc(OCCN2CCCC2)c1	G9a inh 31.6µM, JMJD2A Tudor inh 35.5µM, HP1b chromo inh inconclusive, BAZ2B block inconclusive
O=C(c1nc2n(n1)C(c1ccc(Cl)cc1)C=C(c1ccccc1)N2)N1CCOCC1 (stereo unspecified)	G9a inh 3.5µM
